# High-throughput results: PubChem BioAssay, several laboratories
# Rows were chosen to be rich in hits. Some 27% of all compounds tested hit in one or more screens of this group.
# CYP2C9 act: CYP2C9 (human) activation | activation factor at 5 µM | 96,000 compounds, 1.4% hits | P11712 | recombinant CYP2C9, luciferin-H conversion, luminescence; active compounds read high; factor 1 = untreated enzyme, 0 = blocked | AID 1024;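 active means activation factor of 2 or more for CYP2C9 at a 5 µM dose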;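 further: 0 = sulfaphenazole-blocked wells and 1 = vehicle-only wells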
# Target sequence (P11712 whole entry, looked up): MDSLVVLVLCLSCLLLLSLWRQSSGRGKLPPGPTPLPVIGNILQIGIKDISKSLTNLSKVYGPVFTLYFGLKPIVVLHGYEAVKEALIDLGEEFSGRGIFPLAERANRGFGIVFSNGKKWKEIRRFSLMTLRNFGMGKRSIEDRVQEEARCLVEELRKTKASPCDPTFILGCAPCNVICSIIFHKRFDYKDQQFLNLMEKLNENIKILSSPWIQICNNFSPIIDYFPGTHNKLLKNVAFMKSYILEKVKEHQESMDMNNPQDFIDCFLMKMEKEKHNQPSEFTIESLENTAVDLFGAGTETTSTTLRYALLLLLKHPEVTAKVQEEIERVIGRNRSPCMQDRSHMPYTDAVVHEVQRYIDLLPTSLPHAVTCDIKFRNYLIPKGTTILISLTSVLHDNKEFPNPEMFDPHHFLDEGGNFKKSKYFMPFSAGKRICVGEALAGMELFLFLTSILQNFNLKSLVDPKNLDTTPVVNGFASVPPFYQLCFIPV
# sEH inh: blocks human soluble epoxide hydrolase activity; recombinant human sEH enzymatic activity assay; 91,000 compounds, 0.34% hits; AID 707; inhibition, % at 2 µM; in the data active means inhibition above about 80%
# CYP2C19 inhib: inhibitors of human CYP2C19; P33261; CYP2C19 Supersomes, luciferin-H EGE luminescence, 30 min; inhibition, % at 5 µM; 96,000 compounds, 21% hits;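 active means CYP2C19 inhibition above a set limit at 5 µM in the primary screen, cut at about 50% in these data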;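 further: plate controls were negative control wells for no effect and 2.5 mM tranylcypromine positive control for full effect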
# CYP2C19 act: activators of human cytochrome P450 2C19; recombinant CYP2C19, luciferin-H EGE luminescence; active compounds read high; 0 = fully inhibited enzyme, 1 = untreated enzyme; activation factor at 5 µM; 96,000 tested, under 10 active;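 active means activation factor of at least 2 at 5 µM in the primary screen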;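 further: 0 = wells with 2.5 mM tranylcypromine and 1 = vehicle-only wells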
# sEH activator: soluble epoxide hydrolase (human) activation; P34913; purified human sEH enzymatic activity, activator screen; activation, % at 2 µM; 91,000 compounds, 0.04% hits; in the data active means activation above about 37%
# CYP2C9 inhib: human CYP2C9 inhibition; P11712; CYP2C9 Supersomes, luciferin-H conversion, luminescence; inhibition, % at 5 µM; 96,000 compounds, 20% hits;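 active means blocking of liver enzyme CYP2C9 beyond about 50% at 5 µM, limit read from the data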
# Starred values were filed as active, the others as inactive; . = no result shown.
SMILES,CYP2C9 act,sEH inh,CYP2C19 inhib,CYP2C19 act,sEH activator,CYP2C9 inhib
CCN(CC)S(=O)(=O)c1ccc2oc(C(=O)NCc3ccc(F)cc3)c(C)c2c1,0.4,.,58*,0.4,.,59*
CCCCN(C)S(=O)(=O)c1cc(Br)cc2c1N(C(=O)C1CC1)CC2,0.8,.,86*,0.1,.,18
C=C1N(c2ccc(Cl)cc2)C(=O)OC1(C)C,0.7,-22,58*,0.4,21,27
COc1cc(OC)cc(C(=O)N2c3ccc(F)cc3CCC2C)c1 (stereo unspecified),0.8,14,54*,0.5,-12,20
CCCCC12CN3CC(C)(CN(C1)C31C(=O)N(C)c3ccc(C)cc31)C2=O (stereo unspecified),.,-8,.,.,6,.
O=C(NCc1ccco1)c1ccccc1-c1ccccc1,1.1,5,4,1,-2,-7
CCOC(=O)c1c(C)c(C(=O)NCCCN2CCCC2=O)c(C)n1CC,1.1,-2,-8,1.1,4,-10
Cc1cc(=O)cc(C)n1-c1ccc2c(c1)nc(C)n2-c1ccccc1,1.1,.,-6,1.1,.,-12
Brc1ccc(Nc2nc3ccccc3n3nnnc23)cc1,0.8,-5,4,1,7,16
COc1ccccc1C1CC(=O)Nc2cc3c(cc21)OCCO3 (stereo unspecified),0.3,0,33,0.7,0,74*
CCCCn1c(SCc2cc(=O)[nH]c3ccccc23)nc2c1c(=O)n(C)c(=O)n2C,0.8,.,14,0.9,.,16
Cc1ccc(C(=O)COC(=O)CCC(=O)Nc2cccc(Cl)c2)cc1[N+](=O)[O-],1,14,18,0.8,-12,-3
O=C(c1ccc2snnc2c1)N1CCN(c2ccccn2)CC1,0.9,-6,71*,0.3,10,9
CCCCNC(=O)C1CC(c2cccc([N+](=O)[O-])c2)=NO1 (stereo unspecified),2*,-8,0,1,10,-99
c1ccc(Cn2nnnc2CN2CCN(c3ncccn3)CC2)cc1,0.1,4,19,0.8,-2,93*
O=C(CSc1nc2ccsc2c(=O)n1Cc1ccccc1)NCc1ccco1,0.7,.,-7,1.1,.,35
O=C(CN1CCN(S(=O)(=O)c2ccc(Br)cc2)CC1)Nc1ccc(F)cc1,1.4,3,26,0.7,-2,-36
CC(=O)c1c(C)[nH]c(C(=O)Nc2cc(C)cc(C)c2)c1C,0.2,32,58*,0.4,-36,84*
CCCCCC(=O)Nc1c(-c2ccc(OC)cc2)c(=O)c2ccccc2n1C,0.5,-8,-15,1.2,4,50
Cc1ccccc1C(=O)NCCSc1ccccc1,1.1,13,38,0.6,-13,-10
CN(C)CCCn1c(NCc2ccc3c(c2)OCO3)nc2ccccc21,1,3,-2,1,-1,1
O=C(CCC(=O)Nc1ccc(Oc2ccccc2)cc1)NCCO,0.9,-25,8,0.9,22,9
Cc1ccc(C(=O)CCCn2nnc(-c3cccnc3)n2)cc1C,0.4,7,80*,0.2,-4,55*
COc1ccc(C)cc1S(=O)(=O)Nc1ccc(F)cc1,0.3,-8,88*,0.1,6,72*
COCCCNc1oc(-c2ccccc2OC)nc1C#N,1,0,13,0.9,4,2
SMILES,CYP2C9 act,sEH inh,CYP2C19 inhib,CYP2C19 act,sEH activator,CYP2C9 inhib
COc1cc(NC(=O)c2cccs2)c(OC)cc1NC(=O)CCn1nnc2ccccc21,0.5,-2,28,0.7,4,46
CCOc1cc(C2CC(=O)N3CN(C4CCCCC4)CSC3=C2C#N)ccc1O (stereo unspecified),0.2,1,53*,0.5,-1,82*
COC(=O)c1cc2c([nH]c3ccccc32)c(C)n1,1,-16,62*,0.4,16,-3
Cc1ccc(OCc2nc(-c3ccccc3)no2)c(C)c1,0.4,8,72*,0.3,-8,59*
N#Cc1nc(COc2ccc(F)cc2)oc1N1CCCC1,0.7,-2,96*,0,3,28
CCC(=O)Nc1cc(-c2nn(C)c(=O)c3ccccc23)ccc1N1CCCCC1,0.2,-4,37,0.6,2,81*
CCn1c(C(O)c2ccc(C)cc2)nc2ccccc21 (stereo unspecified),1,.,44,0.6,.,-5
Cc1cc(C(=O)CSc2nnc(C3COc4ccccc4O3)n2C)c(C)n1-c1ccc(F)cc1 (stereo unspecified),0.5,-8,49,0.5,6,50*
CN(CC(=O)Nc1ccc(S(N)(=O)=O)cc1)c1ccccc1,1,-1,-10,1.1,4,-4
Cc1ccc(CNS(=O)(=O)NCc2ccccc2)cc1,1.1,7,77*,0.2,-8,-8
C=CCn1c(SCC(=O)NCC(=O)OCC)nnc1-c1ccccn1,1,3,1,1,-5,2
O=C(O)COc1ccccc1O,1.1,-9,-4,1,7,-8
O=S(=O)(NCc1ccccc1Br)c1cccs1,1.2,10,38,0.6,-11,-24
O=C(Nc1cccnc1)c1ccc(F)cc1,.,2,.,.,-1,.
COc1ccc(-c2nc3ccccc3[nH]2)cc1,0.6,-1,65*,0.4,-3,35
Cc1ccc(CNC(=O)CSCC(=O)O)cc1,1.1,-3,-4,1,1,-8
CCOC(=O)c1nnn(-c2nc(OC)nc(N3CCCC3)n2)c1-c1ccccc1,0.5,6,68*,0.3,-4,53*
COc1ccc(OC)c(-c2oc3ccccc3c(=O)c2O)c1,0.6,8,26,0.7,-9,43
O=C(CCCCCn1c(=O)[nH]c2ccsc2c1=O)NCc1cccs1,0.2,.,38,0.6,.,81*
CCn1c(SCC(=O)c2cc(OC)ccc2OC)nnc1C(C)C,0.6,0,99*,0,-2,41
Clc1ccc(CSc2nnc(-c3ccc4c(c3)OCO4)o2)cc1,0.5,0,21,0.8,2,50*
COc1ccc(NC(=O)C23CCC(C2)C(C)(C)C3=O)cc1 (stereo unspecified),0.8,8,34,0.7,-6,21
CCOC(=O)C(C(=O)NCc1ccc(C)cc1)c1ncc(C(F)(F)F)cc1Cl (stereo unspecified),0.9,-11,37,0.6,12,6
Cn1c(=O)c2c(nc3sccn32)n(C)c1=O,.,-8,.,.,6,.
Cc1ccc(S(=O)(=O)N(C)Cc2ccc(-c3nnco3)cc2)cc1,0.8,6,48,0.5,-7,16
